Data from ChEMBL document CHEMBL1961873, “Compounds: GSK PKIS; Assays: Nanosyn kinase panel” (2012).

Experiments:
[1] = biological target: T1, Serine/threonine-protein kinase Nek9 (Homo sapiens) (UniProt Q8TD19); conditions: at 1 µM;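 also: each value is a mean percent inhibition of NEK9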
T1 sequence (whole entry): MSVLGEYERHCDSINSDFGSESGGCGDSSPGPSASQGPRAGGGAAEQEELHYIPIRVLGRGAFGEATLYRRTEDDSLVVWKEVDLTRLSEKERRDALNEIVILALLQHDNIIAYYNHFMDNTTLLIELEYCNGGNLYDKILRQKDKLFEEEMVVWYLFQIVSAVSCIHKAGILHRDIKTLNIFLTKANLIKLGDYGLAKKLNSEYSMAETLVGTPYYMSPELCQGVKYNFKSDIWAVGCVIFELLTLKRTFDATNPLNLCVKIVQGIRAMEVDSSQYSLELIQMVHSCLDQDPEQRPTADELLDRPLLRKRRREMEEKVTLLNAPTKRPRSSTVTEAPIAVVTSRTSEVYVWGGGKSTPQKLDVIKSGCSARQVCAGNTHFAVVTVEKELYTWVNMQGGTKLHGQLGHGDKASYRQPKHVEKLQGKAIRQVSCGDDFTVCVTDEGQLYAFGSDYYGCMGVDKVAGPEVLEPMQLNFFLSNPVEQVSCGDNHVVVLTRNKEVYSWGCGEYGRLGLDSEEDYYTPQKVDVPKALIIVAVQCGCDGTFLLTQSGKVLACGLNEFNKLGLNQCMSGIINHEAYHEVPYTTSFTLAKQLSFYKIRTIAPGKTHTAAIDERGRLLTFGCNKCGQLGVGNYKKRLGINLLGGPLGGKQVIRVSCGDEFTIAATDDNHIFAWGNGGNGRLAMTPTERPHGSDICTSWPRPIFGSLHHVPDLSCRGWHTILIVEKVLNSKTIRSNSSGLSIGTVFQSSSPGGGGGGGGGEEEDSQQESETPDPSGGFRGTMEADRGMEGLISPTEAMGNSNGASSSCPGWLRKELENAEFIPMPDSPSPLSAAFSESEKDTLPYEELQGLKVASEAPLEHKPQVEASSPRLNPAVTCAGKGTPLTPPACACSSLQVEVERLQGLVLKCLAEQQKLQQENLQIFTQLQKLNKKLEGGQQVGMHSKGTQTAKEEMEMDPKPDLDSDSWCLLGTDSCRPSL

[2] = biological target: Serine/threonine-protein kinase PLK1 (Homo sapiens) (UniProt P53350); conditions: at 0.1 µM
[3] = biological target: T2, Dual specificity protein kinase TTK (Homo sapiens) (UniProt P33981); conditions: at 0.1 µM
T2 sequence (whole entry): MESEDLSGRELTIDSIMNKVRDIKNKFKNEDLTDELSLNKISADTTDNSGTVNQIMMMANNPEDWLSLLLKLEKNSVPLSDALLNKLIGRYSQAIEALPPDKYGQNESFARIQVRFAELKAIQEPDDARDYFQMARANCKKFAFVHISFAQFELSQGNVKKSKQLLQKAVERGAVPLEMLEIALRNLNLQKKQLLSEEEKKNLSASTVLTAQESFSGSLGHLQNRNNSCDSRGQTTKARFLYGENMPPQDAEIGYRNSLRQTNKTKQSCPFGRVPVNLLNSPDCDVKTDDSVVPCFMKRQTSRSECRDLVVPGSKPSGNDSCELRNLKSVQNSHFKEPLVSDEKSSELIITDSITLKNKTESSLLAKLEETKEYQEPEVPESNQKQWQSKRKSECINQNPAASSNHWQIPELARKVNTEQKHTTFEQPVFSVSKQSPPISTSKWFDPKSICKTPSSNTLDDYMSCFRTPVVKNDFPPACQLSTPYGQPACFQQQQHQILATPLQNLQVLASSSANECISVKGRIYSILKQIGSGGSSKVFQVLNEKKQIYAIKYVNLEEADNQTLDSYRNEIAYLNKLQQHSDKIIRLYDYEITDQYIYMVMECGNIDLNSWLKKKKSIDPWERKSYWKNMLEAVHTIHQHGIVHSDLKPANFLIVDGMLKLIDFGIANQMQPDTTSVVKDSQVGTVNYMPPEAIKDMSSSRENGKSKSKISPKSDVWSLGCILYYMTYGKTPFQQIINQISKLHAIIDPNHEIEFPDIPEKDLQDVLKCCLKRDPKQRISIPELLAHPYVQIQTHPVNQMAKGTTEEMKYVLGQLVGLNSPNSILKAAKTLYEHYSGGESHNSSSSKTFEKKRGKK

[4] = test system: T3, Receptor-type tyrosine-protein kinase FLT3 (Homo sapiens), P36888 [D835Y]; conditions: at 1 µM
T3 sequence (whole entry): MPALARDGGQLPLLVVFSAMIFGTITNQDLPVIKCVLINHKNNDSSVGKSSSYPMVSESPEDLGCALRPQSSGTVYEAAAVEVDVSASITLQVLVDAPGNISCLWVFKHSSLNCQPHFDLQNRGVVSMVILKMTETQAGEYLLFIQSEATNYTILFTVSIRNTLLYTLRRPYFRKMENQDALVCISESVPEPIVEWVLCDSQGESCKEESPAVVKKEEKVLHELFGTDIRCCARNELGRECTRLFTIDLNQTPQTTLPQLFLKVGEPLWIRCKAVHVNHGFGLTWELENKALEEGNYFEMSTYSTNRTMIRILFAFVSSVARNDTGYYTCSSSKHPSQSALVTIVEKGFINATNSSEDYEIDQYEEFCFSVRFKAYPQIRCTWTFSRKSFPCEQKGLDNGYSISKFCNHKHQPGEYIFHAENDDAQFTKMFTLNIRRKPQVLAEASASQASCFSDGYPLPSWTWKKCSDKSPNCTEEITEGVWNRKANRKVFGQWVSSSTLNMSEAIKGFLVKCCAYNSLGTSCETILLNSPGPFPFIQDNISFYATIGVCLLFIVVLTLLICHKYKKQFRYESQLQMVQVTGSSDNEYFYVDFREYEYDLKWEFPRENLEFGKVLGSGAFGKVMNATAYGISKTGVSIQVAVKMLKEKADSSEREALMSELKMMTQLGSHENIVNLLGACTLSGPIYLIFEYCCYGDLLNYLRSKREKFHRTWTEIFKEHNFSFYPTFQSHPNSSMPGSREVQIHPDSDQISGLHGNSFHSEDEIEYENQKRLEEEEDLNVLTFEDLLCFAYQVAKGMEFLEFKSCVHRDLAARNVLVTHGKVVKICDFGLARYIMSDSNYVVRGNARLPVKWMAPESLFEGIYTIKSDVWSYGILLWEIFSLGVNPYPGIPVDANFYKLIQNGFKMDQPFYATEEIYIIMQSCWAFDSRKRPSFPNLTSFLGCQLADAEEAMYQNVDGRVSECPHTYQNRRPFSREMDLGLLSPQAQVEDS

[5] = biological target: Vascular endothelial growth factor receptor 3 (Homo sapiens) (UniProt P35916); conditions: at 0.1 µM
[6] = biological target: Vascular endothelial growth factor receptor 3 (Homo sapiens) (UniProt P35916); conditions: at 1 µM
[7] = biological target: Macrophage colony-stimulating factor 1 receptor (Homo sapiens) (UniProt P07333); conditions: at 0.1 µM
[8] = biological target: Macrophage colony-stimulating factor 1 receptor (Homo sapiens) (UniProt P07333); conditions: at 1 µM
[9] = biological target: Tyrosine-protein kinase Fyn (Homo sapiens) (UniProt P06241); conditions: at 0.1 µM
[10] = biological target: Tyrosine-protein kinase Fyn (Homo sapiens) (UniProt P06241); conditions: at 1 µM
[11] = biological target: Tyrosine-protein kinase HCK (Homo sapiens) (UniProt P08631); conditions: at 0.1 µM
[12] = biological target: Tyrosine-protein kinase HCK (Homo sapiens) (UniProt P08631); conditions: at 1 µM
[13] = biological target: Insulin-like growth factor 1 receptor (Homo sapiens) (UniProt P08069); conditions: at 0.1 µM
[14] = biological target: Insulin-like growth factor 1 receptor (Homo sapiens) (UniProt P08069); conditions: at 1 µM
[15] = biological target: Insulin receptor (Homo sapiens) (UniProt P06213); conditions: at 0.1 µM
[16] = biological target: Insulin receptor (Homo sapiens) (UniProt P06213); conditions: at 1 µM
[17] = biological target: Insulin receptor-related protein (Homo sapiens) (UniProt P14616); conditions: at 0.1 µM
[18] = biological target: Insulin receptor-related protein (Homo sapiens) (UniProt P14616); conditions: at 1 µM
[19] = biological target: T4, Tyrosine-protein kinase ITK/TSK (Homo sapiens) (UniProt Q08881); conditions: at 0.1 µM;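 also: mean percent inhibition of ITK from the GSK PKIS screen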
T4 sequence (whole entry): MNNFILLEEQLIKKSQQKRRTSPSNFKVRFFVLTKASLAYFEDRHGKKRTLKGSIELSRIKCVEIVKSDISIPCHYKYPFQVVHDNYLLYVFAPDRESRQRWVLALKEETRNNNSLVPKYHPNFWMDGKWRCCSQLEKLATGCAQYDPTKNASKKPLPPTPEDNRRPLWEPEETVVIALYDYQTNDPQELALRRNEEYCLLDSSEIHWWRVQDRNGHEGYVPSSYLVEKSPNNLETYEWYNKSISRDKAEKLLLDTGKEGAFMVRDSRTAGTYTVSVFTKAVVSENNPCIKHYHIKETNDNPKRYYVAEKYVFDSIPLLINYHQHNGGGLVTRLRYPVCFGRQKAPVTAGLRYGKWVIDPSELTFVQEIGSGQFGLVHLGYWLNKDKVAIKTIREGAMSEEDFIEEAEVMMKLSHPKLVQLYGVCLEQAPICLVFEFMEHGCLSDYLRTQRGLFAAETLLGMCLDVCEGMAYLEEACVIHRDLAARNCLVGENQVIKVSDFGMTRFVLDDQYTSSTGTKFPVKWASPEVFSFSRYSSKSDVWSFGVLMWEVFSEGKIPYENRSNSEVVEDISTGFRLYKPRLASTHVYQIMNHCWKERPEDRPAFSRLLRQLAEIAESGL

[20] = biological target: Serine/threonine-protein kinase PLK1 (Homo sapiens) (UniProt P53350); conditions: at 1 µM

Vascular endothelial growth factor receptor 3 (Homo sapiens), sequence (P35916 whole entry): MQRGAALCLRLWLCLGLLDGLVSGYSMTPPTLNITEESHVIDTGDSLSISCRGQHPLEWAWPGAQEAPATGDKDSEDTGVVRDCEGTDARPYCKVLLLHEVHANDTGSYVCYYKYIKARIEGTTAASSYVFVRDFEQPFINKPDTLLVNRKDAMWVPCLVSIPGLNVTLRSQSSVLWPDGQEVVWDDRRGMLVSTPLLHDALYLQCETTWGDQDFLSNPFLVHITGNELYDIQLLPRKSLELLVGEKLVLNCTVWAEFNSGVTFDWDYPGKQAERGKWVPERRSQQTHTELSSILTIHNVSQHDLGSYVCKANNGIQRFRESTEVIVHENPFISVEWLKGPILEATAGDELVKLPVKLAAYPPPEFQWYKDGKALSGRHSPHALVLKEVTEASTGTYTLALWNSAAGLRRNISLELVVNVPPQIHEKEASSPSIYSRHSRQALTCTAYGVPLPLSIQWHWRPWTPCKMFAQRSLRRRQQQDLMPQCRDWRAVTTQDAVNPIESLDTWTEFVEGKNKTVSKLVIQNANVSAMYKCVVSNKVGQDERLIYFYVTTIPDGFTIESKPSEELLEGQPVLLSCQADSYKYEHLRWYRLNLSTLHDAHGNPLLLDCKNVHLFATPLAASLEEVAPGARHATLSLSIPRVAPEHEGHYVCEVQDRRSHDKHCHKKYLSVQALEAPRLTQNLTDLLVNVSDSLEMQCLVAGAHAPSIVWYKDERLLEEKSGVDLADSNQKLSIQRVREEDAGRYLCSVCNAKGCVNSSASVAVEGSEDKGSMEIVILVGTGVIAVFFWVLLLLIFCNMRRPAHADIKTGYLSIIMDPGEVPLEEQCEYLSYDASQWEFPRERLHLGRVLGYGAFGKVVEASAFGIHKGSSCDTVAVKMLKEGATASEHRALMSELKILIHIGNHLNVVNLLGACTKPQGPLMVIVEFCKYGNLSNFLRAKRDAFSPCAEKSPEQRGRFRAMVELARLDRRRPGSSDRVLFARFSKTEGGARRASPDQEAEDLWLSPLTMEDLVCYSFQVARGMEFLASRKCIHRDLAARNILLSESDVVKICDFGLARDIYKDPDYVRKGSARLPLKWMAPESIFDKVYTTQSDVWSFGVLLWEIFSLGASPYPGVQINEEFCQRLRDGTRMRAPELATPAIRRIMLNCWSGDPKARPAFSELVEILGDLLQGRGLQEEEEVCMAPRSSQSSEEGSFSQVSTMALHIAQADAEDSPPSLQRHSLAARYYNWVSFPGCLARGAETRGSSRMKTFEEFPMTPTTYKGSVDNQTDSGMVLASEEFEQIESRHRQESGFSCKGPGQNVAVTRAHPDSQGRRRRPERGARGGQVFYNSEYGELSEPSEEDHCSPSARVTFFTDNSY
Tyrosine-protein kinase Fyn (Homo sapiens), sequence (P06241 2-537 limits assumed): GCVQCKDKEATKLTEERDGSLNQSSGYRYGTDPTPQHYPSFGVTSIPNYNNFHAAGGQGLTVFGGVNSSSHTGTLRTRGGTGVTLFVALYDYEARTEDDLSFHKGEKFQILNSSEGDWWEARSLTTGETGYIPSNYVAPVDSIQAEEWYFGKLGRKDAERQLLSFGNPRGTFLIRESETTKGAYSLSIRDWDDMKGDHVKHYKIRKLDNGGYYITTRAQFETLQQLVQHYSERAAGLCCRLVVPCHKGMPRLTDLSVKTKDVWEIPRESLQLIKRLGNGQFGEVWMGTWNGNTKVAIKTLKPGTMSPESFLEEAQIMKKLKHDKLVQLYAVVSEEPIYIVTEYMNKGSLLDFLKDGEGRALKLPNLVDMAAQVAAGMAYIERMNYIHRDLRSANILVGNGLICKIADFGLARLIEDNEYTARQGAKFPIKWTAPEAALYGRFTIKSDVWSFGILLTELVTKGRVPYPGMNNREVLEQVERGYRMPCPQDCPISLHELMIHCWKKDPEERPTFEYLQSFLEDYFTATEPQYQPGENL
Macrophage colony-stimulating factor 1 receptor (Homo sapiens), sequence (P07333 whole entry): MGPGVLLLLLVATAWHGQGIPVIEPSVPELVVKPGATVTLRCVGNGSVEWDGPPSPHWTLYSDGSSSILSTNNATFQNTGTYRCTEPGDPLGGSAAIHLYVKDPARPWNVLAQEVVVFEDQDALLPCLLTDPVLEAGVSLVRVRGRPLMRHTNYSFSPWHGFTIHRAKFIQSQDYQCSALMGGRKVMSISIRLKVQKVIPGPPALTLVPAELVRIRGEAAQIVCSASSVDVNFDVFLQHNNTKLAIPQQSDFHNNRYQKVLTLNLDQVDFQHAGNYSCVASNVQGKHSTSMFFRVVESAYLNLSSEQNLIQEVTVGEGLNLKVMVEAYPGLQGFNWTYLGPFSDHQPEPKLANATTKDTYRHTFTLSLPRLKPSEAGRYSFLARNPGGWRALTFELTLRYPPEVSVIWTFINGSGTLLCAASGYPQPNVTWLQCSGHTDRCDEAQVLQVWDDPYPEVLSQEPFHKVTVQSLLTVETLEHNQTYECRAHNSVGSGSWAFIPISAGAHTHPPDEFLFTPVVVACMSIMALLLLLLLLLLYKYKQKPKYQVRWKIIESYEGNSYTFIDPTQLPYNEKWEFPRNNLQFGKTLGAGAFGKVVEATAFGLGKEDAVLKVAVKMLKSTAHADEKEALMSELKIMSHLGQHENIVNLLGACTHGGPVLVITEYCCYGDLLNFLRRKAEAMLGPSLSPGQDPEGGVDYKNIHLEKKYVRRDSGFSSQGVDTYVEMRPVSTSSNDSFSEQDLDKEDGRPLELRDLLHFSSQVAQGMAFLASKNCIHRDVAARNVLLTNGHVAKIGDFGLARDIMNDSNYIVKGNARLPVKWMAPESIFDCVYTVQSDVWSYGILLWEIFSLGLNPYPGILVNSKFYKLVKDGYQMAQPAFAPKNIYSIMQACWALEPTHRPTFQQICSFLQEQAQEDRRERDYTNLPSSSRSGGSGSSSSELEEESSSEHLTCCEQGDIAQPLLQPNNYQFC
Insulin-like growth factor 1 receptor (Homo sapiens), sequence (P08069 31-736 limits assumed): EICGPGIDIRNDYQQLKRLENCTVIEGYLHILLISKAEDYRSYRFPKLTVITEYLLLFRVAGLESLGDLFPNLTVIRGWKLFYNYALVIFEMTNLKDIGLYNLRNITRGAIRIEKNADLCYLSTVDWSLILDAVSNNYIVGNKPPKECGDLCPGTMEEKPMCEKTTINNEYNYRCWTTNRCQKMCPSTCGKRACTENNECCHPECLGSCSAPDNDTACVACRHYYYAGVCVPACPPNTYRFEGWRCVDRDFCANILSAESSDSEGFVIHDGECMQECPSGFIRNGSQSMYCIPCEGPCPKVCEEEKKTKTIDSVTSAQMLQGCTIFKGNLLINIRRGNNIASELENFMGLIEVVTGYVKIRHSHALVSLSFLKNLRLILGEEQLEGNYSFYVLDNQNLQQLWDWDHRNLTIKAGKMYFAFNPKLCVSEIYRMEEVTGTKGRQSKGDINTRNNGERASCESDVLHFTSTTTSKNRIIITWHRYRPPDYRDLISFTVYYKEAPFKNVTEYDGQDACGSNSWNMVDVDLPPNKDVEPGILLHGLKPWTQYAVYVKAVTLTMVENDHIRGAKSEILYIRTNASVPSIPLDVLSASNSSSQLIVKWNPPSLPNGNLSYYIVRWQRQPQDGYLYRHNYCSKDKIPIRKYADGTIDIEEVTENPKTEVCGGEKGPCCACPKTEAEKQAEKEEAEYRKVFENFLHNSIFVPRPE
Insulin-like growth factor 1 receptor (Homo sapiens), sequence (P08069 741-1367 limits assumed): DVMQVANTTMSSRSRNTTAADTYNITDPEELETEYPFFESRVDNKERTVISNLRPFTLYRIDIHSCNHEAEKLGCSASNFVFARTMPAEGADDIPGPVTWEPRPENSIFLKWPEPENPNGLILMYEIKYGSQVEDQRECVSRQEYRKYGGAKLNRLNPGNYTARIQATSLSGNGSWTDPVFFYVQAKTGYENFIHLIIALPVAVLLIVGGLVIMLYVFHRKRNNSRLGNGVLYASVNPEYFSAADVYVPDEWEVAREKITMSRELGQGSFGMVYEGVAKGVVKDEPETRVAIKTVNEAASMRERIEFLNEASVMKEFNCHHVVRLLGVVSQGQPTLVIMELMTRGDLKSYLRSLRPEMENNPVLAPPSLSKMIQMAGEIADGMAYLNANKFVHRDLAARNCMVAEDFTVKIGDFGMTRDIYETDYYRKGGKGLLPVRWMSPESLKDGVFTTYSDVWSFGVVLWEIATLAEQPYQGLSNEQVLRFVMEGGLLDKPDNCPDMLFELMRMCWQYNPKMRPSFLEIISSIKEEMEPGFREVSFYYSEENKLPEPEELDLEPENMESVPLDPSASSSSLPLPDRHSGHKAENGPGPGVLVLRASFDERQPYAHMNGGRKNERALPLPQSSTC
Serine/threonine-protein kinase PLK1 (Homo sapiens), sequence (P53350 whole entry): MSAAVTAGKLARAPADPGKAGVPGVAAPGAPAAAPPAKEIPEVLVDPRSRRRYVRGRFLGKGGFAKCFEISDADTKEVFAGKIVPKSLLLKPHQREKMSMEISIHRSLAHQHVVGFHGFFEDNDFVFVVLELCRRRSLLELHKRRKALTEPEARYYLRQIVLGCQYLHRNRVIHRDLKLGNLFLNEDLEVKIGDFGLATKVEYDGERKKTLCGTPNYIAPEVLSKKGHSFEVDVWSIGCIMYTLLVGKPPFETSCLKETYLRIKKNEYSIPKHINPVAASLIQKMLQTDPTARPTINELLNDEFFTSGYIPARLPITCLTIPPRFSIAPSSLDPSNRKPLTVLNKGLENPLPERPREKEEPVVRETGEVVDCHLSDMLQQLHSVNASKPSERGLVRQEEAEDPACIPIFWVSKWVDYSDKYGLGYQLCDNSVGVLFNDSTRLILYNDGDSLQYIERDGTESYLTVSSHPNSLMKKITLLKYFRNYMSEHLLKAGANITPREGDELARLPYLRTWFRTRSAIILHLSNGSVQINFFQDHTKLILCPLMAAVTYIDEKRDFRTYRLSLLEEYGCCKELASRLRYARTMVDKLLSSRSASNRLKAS

SMILES	inhibition [1]	inhibition [2]	inhibition [3]	inhibition [4]	inhibition [5]	inhibition [6]	inhibition [7]	inhibition [8]	inhibition [9]	inhibition [10]	inhibition [11]	inhibition [12]	inhibition [13]	inhibition [14]	inhibition [15]	inhibition [16]	inhibition [17]	inhibition [18]	inhibition [19]	inhibition [20]
CCS(=O)(=O)c1ccc(OC)c(Nc2ncc(-c3cccc(-c4ccccc4F)c3)o2)c1	-0.99%	20.4%	0.9%	45%	41%	82.8%	4.55%	27.2%	47.1%	85.6%	16.9%	64.4%	2.3%	3.39%	2.01%	1.9%	-1.45%	-0.35%	0.42%	
Cc1nnc(-c2ccc(C)c(-c3ccc(C(=O)NCc4ccc(Cl)cc4)cc3)c2)o1	11.6%	3.2%	11.7%	-0.11%	-5.22%		2.43%	0.83%	-2.42%	-1.62%	4.39%	5.02%	-3.42%	-3.35%	5.65%	6.19%	1.93%	1.98%	-2.09%	4.52%
C[C@@H](Oc1cc(-n2cnc3ccc(OCC4CCN(C)CC4)cc32)sc1C(N)=O)c1ccccc1Cl	89.7%		93.6%	11.7%	5.35%	23.9%	4.53%	17.9%	4.31%	15.3%	8.11%	29.6%	6.33%	7.27%	6.64%	8.87%	2.3%	3.31%	2.76%	
CN(C)c1ccc2c(c1)/C(=C/Nc1ccc(S(N)(=O)=O)cc1)C(=O)N2	4.93%	2.05%	5.45%	33.6%		55%	4.82%	18.8%	2.68%	13.1%	4.88%	20.5%	9.21%	11.9%	3.88%	6.31%	0.97%	3.14%	1.03%	2.41%
C[C@@H](Oc1cc(-n2cnc3ccc(OC4CCN(C)CC4)cc32)sc1C(N)=O)c1ccccc1Cl	97.2%		6.06%	12.2%	-3.01%	13.8%	3.34%	16.3%	-3.18%	-4.42%	6.15%	13%	-9.14%	0.05%	10.4%	-1.99%	2.49%	3.03%	-2.4%	
COc1cc(Nc2ncc3c(C)nc(-c4cccc(C(F)(F)F)c4)n3n2)cc(OC)c1OC	86.1%		8.36%	35.8%	-1.5%	2.6%	32.9%	79.8%	6.79%	39.7%	6.2%	22.6%	2.62%	5.74%	5.92%	8.95%	1.64%	3.39%	2.02%	
NS(=O)(=O)c1ccc(N/N=C2\C(=O)Nc3ccc(-c4cnco4)cc32)cc1	7.27%	3.71%	15.1%	73.1%	-4.32%	25.8%	4.76%	27.8%	-0.9%	7.81%	5.08%	23.3%		-2.26%	1.72%	7.36%	-1.08%	0.6%	-3.91%	3.38%
